# Source: PubChem BioAssay AID1039 (National Center for Advancing Translational Sciences (NCATS), 2008)
# Activity calls are given as the source filed them. Calls come from the whole dose curve.
# Assay: Normal 2 Cell Viability Secondary Assay for qHTS Assay for Epigenetic Modulators
# Settings: Normal 2 bronchial epithelial viability, MTS, 4 days
# Excerpt: NIH Molecular Libraries Screening Centers Network [MLSCN] NIH Chemical Genomics Center [NCGC] MLSCN Grant: 1 X01 MH079860-01 Assay Provider: Elisabeth D. Martinez, University of Texas SW Medical Center NCGC Assay Overview: This secondary assay characterizes selected actives identified in the qHTS of the Locus Derepression (LDR) assay (PubChem AID 597). The LDR assay detects the derepression of a GFP reporter that is stably integrated in a region of the genome of murine c127i mammary cells that is presumably silenced. Compounds that cause derepression of the locus to express GFP are identified by enumerating GFP positive cells using a laser-scanning microplate cytometer. […] Normal 2 cell viability was measured using Cell Titer 96 AQueous One (Promega), an assay which detects the ability of metabolically active cells to reduce a tetrazolium salt substrate (MTS), into a soluble formazan product that can be measured by colorimetry.
# NCGC Assay Protocol Summary Normal 2 cells were plated in 96-well flat bottom tissue culture dishes (Corning) and grown overnight at 37 C and 5% CO2, then treated with compounds, incubated 4 days, and assayed for viability using the Cell Titer 96 AQueous One kit (Promega) according to the manufacturer's protocol. Absorbance at 490 nm and 650 nm (reference) was measured by a Spectra Max (Molecular Devices). […]
compound,measurement,value
CN1CSC(=S)N(C)C1,outcome,inactive
